# Screening data deposited in PubChem BioAssay by Sanford-Burnham Center for Chemical Genomics.
# CYP2C19 activ – human CYP2C19 activators, primary screen, biochemical, luminescence | Cytochrome P450 2C19 (Homo sapiens), P33261 | recombinant CYP2C19, luciferin-H EGE luminescence; active compounds read high; 0 = fully inhibited enzyme, 1 = untreated enzyme | activation factor at 5 µM | 96,000 tested, under 10 active | AID 1025, 2008;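 active = activation factor of at least 2 at 5 µM in the primary screen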;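 note: 0 = wells with 2.5 mM tranylcypromine and 1 = vehicle-only wells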
# Target sequence (P33261 whole entry, looked up): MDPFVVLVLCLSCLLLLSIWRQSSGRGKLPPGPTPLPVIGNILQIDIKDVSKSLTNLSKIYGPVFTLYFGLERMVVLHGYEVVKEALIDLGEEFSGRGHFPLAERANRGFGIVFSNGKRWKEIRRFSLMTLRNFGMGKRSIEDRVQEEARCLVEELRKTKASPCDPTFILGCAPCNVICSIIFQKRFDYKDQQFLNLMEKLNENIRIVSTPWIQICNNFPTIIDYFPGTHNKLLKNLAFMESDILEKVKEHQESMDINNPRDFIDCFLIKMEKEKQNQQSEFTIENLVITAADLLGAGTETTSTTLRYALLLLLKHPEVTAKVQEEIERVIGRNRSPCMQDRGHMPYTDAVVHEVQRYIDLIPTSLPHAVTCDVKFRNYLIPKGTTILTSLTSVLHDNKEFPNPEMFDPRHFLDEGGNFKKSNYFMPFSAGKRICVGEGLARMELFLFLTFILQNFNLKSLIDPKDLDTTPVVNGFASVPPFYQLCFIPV
# CYP2C9 inh – blockers of cytochrome P450 2C9 activity – biochemical, luminescence, ADME assay, primary screen. CYP2C9 Supersomes, luciferin-H conversion. inhibition, % at 5 µM. 96,000 compounds, 20% hits;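 active = blocking of liver enzyme CYP2C9 beyond about 50% at 5 µM, limit read from the data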
# CYP2C19 inh – blockers of cytochrome P450 2C19 activity – biochemical, luminescence, ADME assay, primary screen; CYP2C19 Supersomes, luciferin-H EGE luminescence, 30 min; inhibition, % at 5 µM; 96,000 compounds, 21% hits;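 active = CYP2C19 inhibition above a set limit at 5 µM in the primary screen, cut at about 50% in these data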;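 note: plate controls were negative control wells for no effect and 2.5 mM tranylcypromine positive control for full effect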
# CYP2C9 act – human CYP2C9 activators, primary screen, biochemical, luminescence. Cytochrome P450 2C9 (Homo sapiens), P11712. activation factor at 5 µM. recombinant CYP2C9, luciferin-H conversion; active compounds read high; factor 1 = untreated enzyme, 0 = blocked. 96,000 compounds, 1.4% hits;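 active = activation factor of 2 or more for CYP2C9 at a 5 µM dose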;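 note: 0 = sulfaphenazole-blocked wells and 1 = vehicle-only wells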
# PLAP activator – PLAP enzyme activators, biochemical, luminescence, HTS. Alkaline phosphatase, placental type (Homo sapiens), P05187. purified PLAP enzyme, luminescent substrate read-out; active compounds read high. activation fold at 20 µM. 96,000 compounds, 1.2% hits. AID 696, 2007; in the data active = activation fold above about 2
# * hit, by the source's call. Most compounds without a hit are left out; they make up all but 31% or so of the library.
SMILES,CYP2C19 activ,CYP2C9 inh,CYP2C19 inh,CYP2C9 act,PLAP activator
COc1ccccc1N(C(=O)c1snc(C(N)=O)c1N)C(C(=O)NC1CCCC1)c1ccco1 (stereo not drawn),0.4,40,62*,0.6,1.6
COc1ccc(C2=C(C=Nc3c(C)n(C)n(-c4ccccc4)c3=O)C(c3ccccc3C)c3ccccc3O2)cc1OC (stereo not drawn),0.9,40,14,0.6,1.6
Nn1c(CSc2nc3ccccc3o2)nnc1CSc1nc2ccccc2o1,0.3,66*,72*,0.3,0.8
CC(C)OC(=O)c1cn(-c2ccccc2)nc1-c1ccco1,1,22,3,0.8,1.3
CCOC(=O)c1oc2ccc(Br)cc2c1CSc1nnc(C)s1,0.5,59*,54*,0.4,0.8
COCC(C)n1c(C)cc(C(=O)COC(=O)c2nc3nc(C)cc(C)n3n2)c1C (stereo not drawn),0.9,-23,8,1.2,1.5
O=C(NC1CCCC1)C(NS(=O)(=O)c1cccc2nsnc12)c1ccccc1 (stereo not drawn),0.9,50*,6,0.5,0.9
COCCn1c(Cc2ccccc2)nnc1SCC(=O)N(C)C,1.1,-7,-11,1.1,0.8
S=C(Nc1ccccc1)c1ccccn1,1,2,2,1,1.7
O=C(COc1ncnc2sccc12)N1CCN(S(=O)(=O)c2ccc(Cl)cc2)CC1,1,12,1,0.9,1.1
Cn1ccnc1SCC(=O)NC12CC3CC(CC(C3)C1)C2,0.1,5,92*,0.9,0.9
CC(C)COP(=O)(c1ccc(N(C)C)cc1)C(O)c1ccccc1F (stereo not drawn),0.5,10,50,0.9,1.1
O=C(CC(c1ccco1)C1CCCCC1=O)c1ccccc1 (stereo not drawn),0.4,74*,62*,0.3,1.4
Cc1cc(NC(=O)CN2CCCCC2C)no1 (stereo not drawn),0.9,-7,6,1.1,1
COc1ccc(N2CCN(c3nc4c(c(=O)n(C)c(=O)n4C)n3CCCc3ccccc3)CC2)cc1,0.9,25,13,0.8,1.1
O=C(CCc1nc(-c2ccccc2)no1)NC1CCCCC1,1,33,-3,0.7,1.1
COC(=O)c1nn(-c2ccccc2)c(Sc2ccc(C)cc2)c1/C=N/O,1,10,0,0.9,0.9
O=S(=O)(NCc1ccc2c(c1)OCO2)c1cccc(S(=O)(=O)N2CCOCC2)c1,0.3,35,75*,0.7,1.1
Cc1cc(C)c(S(=O)(=O)N2CCCCC2)cc1N(C)S(=O)(=O)c1ccc(Cl)cc1,0.6,71*,38,0.3,1.3
COc1ccc(/C=N/NC(=O)c2nn(-c3ccccc3)c(=O)c3c(N)scc23)cc1,1,30,5,0.7,0.9
Cc1ccc(C)c(NS(=O)(=O)c2cc(C(=O)NCc3ccco3)ccc2C)c1,0.4,83*,60*,0.2,1.2
Clc1ccc(OCc2nc(-c3ccncc3)no2)c(Br)c1,0.1,95*,94*,0.1,1.3
O=C(Nc1ccccc1)N(Cc1cccs1)C1CCCC1,0.5,85*,51*,0.1,0.8
Fc1ccc(C2C3=C(Nc4ncnn42)c2ccccc2OC3c2ccncc2)cc1 (stereo not drawn),0.1,77*,93*,0.2,1.4
CCOC(=O)/C(=N\Nc1cccc(C(F)(F)F)c1)N(CCOC)CCOC,0,89*,99*,0.1,1.7
SMILES,CYP2C19 activ,CYP2C9 inh,CYP2C19 inh,CYP2C9 act,PLAP activator
O=C(NCc1ccco1)c1nn2c(C(F)(F)F)cc(-c3cccs3)nc2c1Cl,0.9,55*,11,0.5,0.9
Cc1ccc(-n2c(SCC(=O)NCc3cccs3)nnc2-c2ccoc2C)cc1,0.1,78*,93*,0.2,1.5
COc1ccc(C(=O)Nc2cc(OC)ccc2OC)cc1,0.3,-20,71*,1.2,0.8
O=C(O)CCCC(=O)N1CCc2cc(S(=O)(=O)N3CCc4ccccc43)ccc21,1.2,8,-20,0.9,1.4
COc1cc(C(=O)N2CCC(NC(=O)C(Cc3ccccc3)NC(C)=O)CC2)cc(OC)c1OC (stereo not drawn),1,-16,0,1.2,1.5
CCOC(=O)c1nnn(-c2nonc2N)c1-c1ccc(C)cc1,0.6,30,40,0.7,1.1
O=C(c1cc(-c2ccccc2)on1)N1CCCC1,0.9,-22,11,1.2,0.9
COc1cc2nc(CN(C)CC(=O)Nc3ccc(N4CCOCC4)cc3)[nH]c(=O)c2cc1OC,0.9,18,9,0.8,2.3*
Cn1c(SCC(=O)c2ccc3c(c2)OCO3)nnc1C1COc2ccccc2O1 (stereo not drawn),1.1,44,-8,0.6,1.4
CCN(CCCNC(=O)c1ccc(N2CCCC2=O)cc1)c1cccc(C)c1,0.7,13,30,0.9,1.4
CCC/C(O)=C1\C(=O)CC(C)(C)CC1=Nc1ccc(OC)cc1OC,0,95*,97*,0.1,1.5
COC(=O)c1[nH]c2ccccc2c1NC(=O)CN1CCN(Cc2ccc3c(c2)OCO3)CC1,0.5,41,51*,0.6,1.5
CN1CCN(C(=O)C2CCC(CNS(=O)(=O)c3cccc4cccnc34)CC2)CC1 (stereo not drawn),1.1,-27,-11,1.3,1.2
COc1ccc(CCN(Cc2cc3cc(C)c(C)cc3nc2Cl)C(=O)C2CC2)cc1,0.7,23,26,0.8,1
COc1ccc(-c2cc(CCCC(=O)NCCc3cc(OC)ccc3OC)no2)cc1,0.4,66*,57*,0.3,1.1
Cn1c(SCc2ccccc2Cl)nnc1-c1cnccn1,0.2,9,77*,0.9,1
O=C(Nc1ccccc1)Nc1cccc(Cl)c1,0.7,-30,30,1.3,0.9
O=C(Cn1nc(-c2ccccc2)c2ccccc2c1=O)Nc1cccnc1,0.8,72*,20,0.3,1.2
COc1cc(NC(=O)C2CCCCC2)c(OC)cc1NC(=O)CCC(=O)NCc1ccco1,1,6,1,0.9,1.2
O=C(O)c1cccc(NC(=O)c2ccc3c(c2)C(=O)N(CC2CCCO2)C3=O)c1 (stereo not drawn),0.2,73*,77*,0.3,0.8
CC(C)(C)n1cnc2cc(NS(=O)(=O)c3ccccc3)ccc21,0.2,28,79*,0.7,0.9
Cc1ccc(S(=O)(=O)N2CCCC(C(=O)NC3=NCCS3)C2)cc1 (stereo not drawn),1,-1,-3,1,0.8
O=C(c1cc2ccccc2oc1=O)N1CCN(c2ncccn2)CC1,0.1,4,87*,1,0.9
CCOc1cc(/C=N\NC(=O)c2ccc(NC(=O)C(C)(C)C)cc2)ccc1OC(=O)c1ccc(C)cc1,0.9,23,12,0.8,1
